Pf apPOL block = Pf-apPOL inhibitors, biochemical, fluorescence; Plasmodium falciparum apicoplast DNA polymerase (apPOL); Recombinant Pf-apPOL, molecular beacon fluorescence, 1.5 h; inhibition, % at 10 µM; 210,000 compounds, 0.25% hits; AID 1794808, 2022
mHTT-CaM PPI inh = mutant huntingtin-calmodulin interaction inhibitors – biochemical, AlphaScreen, primary screen; 190,000 compounds, 3.6% hits; inhibition, % at 15 µM; P42858; AlphaScreen His-mHTT/GST-CaM binding, luminescence;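 note: 0% = both proteins with DMSO and 100% = one protein alone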
Active calls of the source: *; ! = not confirmed by another sample. Only some compounds are listed: those with a hit (about 3.5% of all), similar ones and a draw of the others. Cut-off read from the data, not from the text of the source: active = inhibition above about 50%; inactive = the rest.

How did CCN(CC)CCN(C)C/C=C/c1ccccc1 do in these assays?
Pf apPOL block: -5; mHTT-CaM PPI inh: -6

How did O=C(c1ccccc1Cl)N1CCCN(C2CCN(Cc3ccc(F)cc3)C2=O)CC1 (stereo not drawn) do in these assays?
Pf apPOL block: -4; mHTT-CaM PPI inh: 57*

Results for COCCNC(=O)c1ccc2nc(-c3ccco3)c(-c3ccco3)nc2c1 ?
Pf apPOL block: 2; mHTT-CaM PPI inh: 59*

What do the screens show for `CCCC1Nc2c(C(=O)O)ccc([N+](=O)[O-])c2C2C=CCC12` (stereo not drawn)?
Pf apPOL block: -1; mHTT-CaM PPI inh: 26

Results for COc1ccc(OC)c(NC(=O)C2CCCN(c3nnc4c(Cl)cccn34)C2)c1 (stereo not drawn) ?
Pf apPOL block: -5; mHTT-CaM PPI inh: 13

How did COc1ccc(-n2nc3c(c2NC(=O)c2cccc(OC)c2)CSC3)cc1 do in these assays?
Pf apPOL block: -3; mHTT-CaM PPI inh: 34

What do the screens show for `S=C(Nc1ccc2c(c1)OCCO2)Nc1ccccc1N1CCOCC1`?
Pf apPOL block: -26

How did O=C1c2ccccc2NC(c2cccs2)N1c1ccccc1 (stereo not drawn) do in these assays?
Pf apPOL block: -2; mHTT-CaM PPI inh: 1

How did Cn1cc2c3c(cccc31)CN(C(=O)C1CCCCC1)CC2 do in these assays?
Pf apPOL block: -6; mHTT-CaM PPI inh: 62*

How did O=C(CN1CCOCC1)N1CCCC2(C1)Nc1ccccc1NC2=NCc1ccccc1 (stereo not drawn) do in these assays?
Pf apPOL block: -8; mHTT-CaM PPI inh: 91*

How did CCCCCNC(=O)C1CCN(c2nccnc2Oc2ccccc2C)CC1 do in these assays?
Pf apPOL block: -3; mHTT-CaM PPI inh: -5

How did O=C1N=c2ccccc2=C1c1sc(Nc2ccc(Br)cc2)nc1O do in these assays?
Pf apPOL block: 6; mHTT-CaM PPI inh: 28

What do the screens show for `CCc1ccc(NS(=O)(=O)c2ccc(OC)cc2)cc1`?
Pf apPOL block: -4; mHTT-CaM PPI inh: -10

Results for CC(O)(CNC(=O)c1nc2ccccc2s1)c1ccc2c(c1)OCO2 (stereo not drawn) ?
Pf apPOL block: -6; mHTT-CaM PPI inh: -9

Results for CN(C)CCNC(=O)C1CCN(Cc2cc3ccccc3n2Cc2cccc(F)c2)CC1 ?
Pf apPOL block: 3; mHTT-CaM PPI inh: 100*

How did Cc1ccsc1C1C2=C(CC(C)(C)CC2=O)Nc2ncnn21 (stereo not drawn) do in these assays?
Pf apPOL block: 1; mHTT-CaM PPI inh: 87*

Results for CCc1ccc(-n2c(SCC(=O)NC(C)CC)nc3n[nH]c(C)c3c2=N)cc1 (stereo not drawn) ?
Pf apPOL block: -3; mHTT-CaM PPI inh: 91*

What do the screens show for `COCCN1CCC(CNC(=O)c2ccsc2)CC1`?
Pf apPOL block: -2; mHTT-CaM PPI inh: -7

Results for COc1ccc(NC(=O)C2CCc3sc(C(=O)N4CCCC4)cc3C2)c(C)c1 (stereo not drawn) ?
Pf apPOL block: 2; mHTT-CaM PPI inh: 4

What do the screens show for `CC(=O)c1ccc(C(=O)Nc2cccc(-c3nc4ccccc4[nH]3)c2)cc1`?
Pf apPOL block: 0; mHTT-CaM PPI inh: 27

What do the screens show for `C=CCOc1ccccc1CNc1ccccc1F`?
Pf apPOL block: 3; mHTT-CaM PPI inh: -87

How did O=C1C(=O)N(c2ccccn2)C(c2ccccc2[N+](=O)[O-])C1=C(O)c1ccccc1 (stereo not drawn) do in these assays?
Pf apPOL block: -10; mHTT-CaM PPI inh: 3

What do the screens show for `Cc1ccc(NS(=O)(=O)c2ccccc2[N+](=O)[O-])c(Br)c1`?
Pf apPOL block: 2; mHTT-CaM PPI inh: 1

How did Cc1cc(C)nc(NS(=O)(=O)c2ccc(NC(=O)C3C(C=C(Cl)Cl)C3(C)C)cc2)n1 (stereo not drawn) do in these assays?
Pf apPOL block: -5; mHTT-CaM PPI inh: 67*

Results for Cn1c(N2CCC(C(=O)Nc3ccc4c(c3)OCCO4)CC2)cc(=O)n(C)c1=O ?
Pf apPOL block: 2; mHTT-CaM PPI inh: 57*

Results for O=C(Nc1ccc(N2CCN(Cc3cccs3)CC2)nc1)c1ccc(F)cc1F ?
Pf apPOL block: -2; mHTT-CaM PPI inh: 3

How did O=C1CCC(C(=O)N(Cc2cccs2)C2(C(=O)NC3CCCC3)CCCCC2)N1 (stereo not drawn) do in these assays?
Pf apPOL block: -5; mHTT-CaM PPI inh: 1

How did C#Cc1cccc(N=Cc2cc([N+](=O)[O-])ccc2O)c1 do in these assays?
Pf apPOL block: 2

How did CCOC(=O)CC(=O)CSc1ccc2nnc(-c3ccccn3)n2n1 do in these assays?
Pf apPOL block: 2; mHTT-CaM PPI inh: 83*

Results for CCCNc1ccc(-c2ccc(C)c(S(=O)(=O)N3CCCCC3)c2)nn1 ?
Pf apPOL block: 1; mHTT-CaM PPI inh: -12
